# Only some compounds are listed: those with a hit (about 1.6% of all), similar ones and a draw of the others.
# KCNQ2 pot: potentiators of rat KCNQ2 potassium channel. B-score at 10 µM. O88943. CHO-K1 KCNQ2, FluxOR thallium flux fluorescence; hits give high values. AID 2239. 310,000 tested, 0.54% active;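 active means fluorescence ratio B-score at least 3 SD of library B-scores, with initial fluorescence B-score within 3 of them, cut at about 5.3 in these data; same plate scores as AID 2156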;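 further: B-score of peak minus minimum over baseline fluorescence ratio after K+ and Tl+ stimulus; positive B-score means potentiation of KCNQ2 with more thallium influx and brighter signal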
# KCNQ2 block: inhibitors of rat KCNQ2 potassium channel | AID 2156 | B-score at 10 µM | 310,000 tested, 1.1% active | O88943 | CHO-K1 KCNQ2, FluxOR thallium flux, 20 min; hits give low values;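 active means fluorescence ratio B-score at most minus 3 library SDs, with starting brightness B-score within 2 library SDs, cut at about -5.5 in these data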
# Hits are given with their value; i = inactive; nt = not tested or not shown.
SMILES,KCNQ2 pot,KCNQ2 block
N[C@@H](Cc1cc(I)c(Oc2ccc(O)c(I)c2)c(I)c1)C(=O)O,i,i
CCOC(=O)C1CCCN(c2oc(-c3ccc(OC)cc3)nc2C#N)C1 (stereo not drawn),nt,i
O=C(Nc1ccc(S(=O)(=O)Nc2ncccn2)cc1)C1CC(=O)N(c2ccc(Cl)cc2)C1 (stereo not drawn),nt,i
CC1(C)Cc2cccc(OCC(=O)N3CCN(c4ccccc4Cl)CC3)c2O1,i,-6.2
O=C(c1cc(C(=O)NCCc2ccccc2)c(=O)n(CCc2ccccc2)c1)c1cc(Cl)ccc1O,i,-6.4
O=C(CSc1nnc(CNC(=O)c2c(F)cccc2Cl)o1)NCc1ccccc1,i,i
O=C(NCC(c1ccco1)N1CCc2ccccc2C1)c1c(F)cccc1F (stereo not drawn),i,i
CCOc1ccccc1NC(=O)c1ccccc1-c1nc(-c2ccccc2)no1,nt,i
CN(C)c1ccc(N2C(=NC(=O)COc3ccccc3)SC3CS(=O)(=O)CC32)cc1 (stereo not drawn),i,i
COc1ccc(C(=O)CCS(=O)(=O)c2ccc(C)cc2)cc1,i,-6.4
COCCCN1CCN(C2Cc3ccccc3Sc3ccc(Cl)cc32)CC1 (stereo not drawn),nt,i
Cc1cc(C)n(C(=O)CNC(=O)c2ccc(Cl)cc2Cl)n1,i,i
COC(=O)c1cccc(COC(=O)c2ccc(N(C)C)cc2)c1,i,-6.5
Cc1ccc(-n2ncc3c(SCC(N)=O)ncnc32)cc1C,i,i
CCOC(=O)C(=O)N(Nc1ccc(C)cc1)c1ccc(C)cc1,nt,i
COc1cc(CNC(=O)c2cccc(COc3ccc(Cl)cc3)c2)cc(OC)c1,i,-5.9
Cc1ccc(CC(=O)N(Cc2ccccc2)c2ccccn2)cc1,nt,i
CCOc1ccc(N(CCCCO)C(=S)NC(=O)c2ccc(C)c(Br)c2)cc1,i,i
O=C(CCc1c[nH]c2ccccc12)N[C@@H](Cc1c[nH]c2ccc(O)cc12)C(=O)O,nt,i
O=C(Cc1ccc(Cl)cc1)NCc1ccccc1Cl,nt,i
CCCCc1c(C(=O)O)cc(OC)cc1C(=O)O,i,i
COc1ccc(C(=O)Nc2ccccc2N2CCN(C(=O)c3ccccc3)CC2)cc1Br,i,-7.2
COc1cc(-c2csc(N3CCOCC3)n2)cc(OC)c1OC,i,i
O=C(NCCc1ccc(Cl)cc1)c1cc(-c2ccncc2)nc2ccccc12,nt,i
COC(=O)Nc1ccc2c(c1)N(C(=O)CCCl)c1ccccc1S2,i,i
SMILES,KCNQ2 pot,KCNQ2 block
Cc1ccc(-c2nn(-c3ccccc3)cc2C=O)o1,i,i
NS(=O)(=O)c1ccc(CNC(=O)c2csc3c2CCCC3)cc1,i,i
Cc1cc(C)c2sc(N(CCCN(C)C)C(=O)c3ccc(S(=O)(=O)N4CCc5ccccc5C4)cc3)nc2c1,nt,i
O=C(CSc1nc(C2CC2)nc2ccccc12)N1c2ccccc2Sc2ccccc21,i,-6.1
S=C(NCc1cccc(Cl)c1)NC1CCCCC1,8,i
COc1ccc(C(=O)/C=C/c2cccs2)c(OC(=O)N2CCOCC2)c1,i,i
Cc1occc1C(=O)NNC(=O)COc1ccc(Br)cc1Br,nt,i
OC(CNCCc1ccccc1)COc1ccc(OCC(O)CNCCc2ccccc2)cc1 (stereo not drawn),nt,i
CC1CCN(C(=O)N2c3ccccc3Sc3ccccc32)CC1,nt,i
COc1ccc(C)cc1NC(=O)C(OC(=O)Cn1cnc2c1c(=O)n(C)c(=O)n2C)c1ccccc1 (stereo not drawn),i,i
COc1cccc(CN(C)C(=O)c2cc(-c3ccc(F)cc3)nc3ccccc23)c1,nt,i
C=CCN(Cc1cn(C)nc1-c1cccc(Cl)c1)C1CCS(=O)(=O)C1 (stereo not drawn),i,i
COc1ccc(O)c(/C=N/NC(=O)CN2CCS(=O)(=O)CC2)c1,i,i
COc1ccc(CN(C(C)=O)c2cccc(C)c2C)cc1,nt,i
O=C(Nc1ccccc1)c1c2c(nc3ccccc13)CCCC2,i,-8.18
Cc1cc(C)n(-c2nc3sc4c(c3c(=O)[nH]2)CCCC4)n1,18,i
Cc1ccc(C(=O)O)cc1N1C(=O)c2cccc3c([N+](=O)[O-])ccc(c23)C1=O,nt,i
Cc1cccc(N=Nc2cnc(N)s2)c1,nt,i
COC(=O)c1nn(C23CC4CC(CC(C4)C2)C3)c2c1C(=O)N(c1ccc(Br)cc1)C2=O,i,-6.45
CCn1c(CNc2nc3ccccc3n2C(C)C)nc2ccccc21,i,-8.3
CC(C)(C)NC(=O)CSc1nnc(-c2ccccn2)n1Cc1ccccc1,8.14,i
Cn1nc(C(=O)Nc2nc(-c3ccc(F)cc3)cs2)ccc1=O,i,i
Cc1ccc(N2C(=O)CC(N3CCN(c4ccccn4)CC3)C2=O)cc1 (stereo not drawn),nt,i
O=C1CC(c2ccccc2)CC(O)=C1C=NCc1ccccc1Cl (stereo not drawn),nt,i
O=C(NCc1ccccn1)c1ccccc1OCc1ccc(F)cc1,i,-6.4
SMILES,KCNQ2 pot,KCNQ2 block
Cc1ccc2c(c1)N(CCCC(=O)NCCCN1CCCCC1)C(=O)CO2,i,i
CC1CCN(c2cc(N)c(Cl)cc2[N+](=O)[O-])CC1,i,-6.5
Cc1cc(NC(=O)CS(=O)(=O)c2cn(Cc3cccc(F)c3)c3ccccc23)no1,i,-5.7
CCCC(=O)NCc1ccccc1Cl,nt,i
c1cncc(-c2nc(N3CCCCCC3)c3ccccc3n2)c1,i,-7.41
Cc1ccc(S(C)(=O)=N/C=C2\C(=O)c3sccc3N(C)S2(=O)=O)cc1 (stereo not drawn),i,i
O=C(Cn1nc2n(c1=O)-c1ccccc1SC2)N/N=C/c1ccncc1,nt,i
COc1cccc(C(=O)N2CCn3c2nc2ccccc23)c1,i,-8.7
CCOC(=O)/C(C(=O)Nc1ccccc1Cl)=C1/NC(C)(C)Cc2ccccc21,i,-8.13
C=CCn1c(NS(=O)(=O)c2ccccc2)c(S(=O)(=O)c2ccc(C)cc2)c2nc3ccccc3nc21,nt,i
CCCCCCCCCCn1c2c(c(=N)c3c1CCC3)CCC2,32,i
COc1ccc(/C=N/NC(=O)c2ccc[nH]2)cc1,i,-6.1
COc1ccc(NC(=O)CC2CCCC2)cc1S(=O)(=O)N1CCCCC1,i,i
CCn1c2ccccc2c2cc(NC(=O)C(C)Oc3ccc(OC)cc3)ccc21 (stereo not drawn),i,-6.17
COc1ccc(CN2CCN(C(=O)CC(C)C)CC2)cc1Br,nt,i
Cc1nc(NC(=O)C23CC4CC(CC(C4)C2)C3)sc1Cc1ccc2c(c1)OCO2,21,i
Cn1c(=O)n(CC(N)=O)c(=O)c2c1nc(Br)n2Cc1ccccc1,i,i
CC12CCC(C(=Nc3ccc(N=C4C(=O)C5(C)CCC4C5(C)C)cc3)C1=O)C2(C)C,nt,i
O=C(NCCNC(=O)c1cc(Cl)ccc1Cl)c1ccco1,i,i
COc1ccccc1CNc1ncc(-c2ccc(F)cc2)n1C,i,i
Cc1cc(C)cc(NC(=O)c2cccn2-c2ncc(C(F)(F)F)cc2Cl)c1,i,-7.2
COC(=O)c1ccc(CC(=O)c2ccc(O)cc2O)o1,i,-5.8
N=c1c2c(-c3ccccc3)c(-c3ccccc3)n(Cc3ccco3)c2ncn1CCCO,nt,i
